Giardia kill: kills Giardia lamblia; Giardia lamblia trophozoite viability; activity change, % at 7.66 µM, hits read low; hit rate 0.15% among 340,000; in the data active means activity change below about -80%; inconclusive means between about -30% and that limit;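 further: parasites exposed to compound for two days anaerobically before the ATP read; on the % scale 0 is the no-effect control and ±100 the full control effect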
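Giardia trophozoites, 100 cells per well, were exposed to compounds for 48 hrs at 37 deg C under anaerobic conditions; viability was then read as ATP content by bioluminescence after 15-30 min at room temperature.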
HT1080 IDH1KD tx: toxicity to HT-1080 IDH1 knockdown cells (counter line); Potency, µM (series often up to 46.1 µM), for the others: top-dose activity, negative = toxicity, actives largely listed as cytotoxic; HT-1080 IDH1 knockdown viability, ATP luminescence, 48 h; hit rate 2% among 360,000;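 further: potency means the concentration at half of the fitted maximal effect; 0% = DMSO wells and -100% = cell-free medium wells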
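In this qHTS, HT-1080 cells depleted of IDH1 are exposed for 48 h at 37 °C to compound titrations. Toxicity is scored from CellTiter-Glo luminescence, with DMSO as full viability and medium alone as none.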
HT1080NT lethal: kills 2HG-producing HT-1080-NT fibrosarcoma cells; HT-1080-NT fibrosarcoma viability, CellTiter-Glo ATP luminescence, 48 h; Potency, µM (doses to about 46.1 µM), for the others: top-dose activity, negative = less viability, hits mostly cytotoxic; hit rate 1.6% among 360,000;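 further: NT is the 2HG producing partner of a matched IDH1 knockdown line; potency means the concentration at half of the fitted maximal effect; 0% = DMSO-treated cells and -100% = media-only wells without cells; nearly all actives have a fitted effect of over 55% in size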
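750 cells/well, RPMI + 5% FBS; 2 h settle, compound pin-transfer, 48 h at 37 degrees C. CellTiter-Glo 10 min RT, luminescence. Normalized to DMSO and media-only wells.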
HepG2 tox: HepG2 cytotoxicity, counter-screen for TGF-b inhibitors; hit rate 0.76% among 410,000; HepG2 CAGA-GFP viability, ATP luminescence, 18 h; Potency, µM (doses to about 46.1 µM), inactives show top-dose activity change, negative = cytotoxicity, actives largely listed as cytotoxic; further: potency means the concentration at half of the fitted maximal effect
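HepG2 CAGA-GFP cells (1000/well, DMEM with 1% FBS) received compound, then TGF-beta at 500 pg/mL final, and were incubated 18 hours at 37 degrees C. Viability was read by CellTiter-Glo luminescence. Media-only wells were set as complete cell-killing and DMSO as no toxicity.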
IL-1B inflam inh: blocks inflammasome-driven IL-1 beta release; THP-1 LPS/ATP IL-1B secretion, AlphaLISA, 16 h; hits give low values; activity change, % at 57.5 µM; hit rate 4.7% among 360,000; AID 743279; in the data active means activity change below about -50%; inconclusive means mostly about -30% to -49%; further: on the % scale 0 is the no-effect control and ±100 the full control effect
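THP-1 cells pretreated 1 hr with compounds (up to 57.5 uM final), then stimulated with LPS (250 ng/mL final) plus ATP (1.25 mM final); secreted IL-1B measured by AlphaLISA after 16 hr, decreased signal indicating inhibition.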
TGFb inhibitor: inhibitors of TGF-b signaling; HepG2 CAGA-GFP TGF-b/SMAD3 reporter, GFP fluorescence, 18 h; TGF-beta stimulated, 500 pg/mL final; hit rate 1.2% among 410,000; AID 588855; Potency, µM (top dose mostly 46.1 µM), without a hit: top-dose activity, negative = inhibition, most hits filed as inhibitors; further: potency means the concentration at half of the fitted maximal effect; on the % scale 0 is the no-effect control and ±100 the full control effect; nearly all actives have a fitted effect of over 65% in size
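TGF-beta reporter screen: HEPG2 CAGA-GFP, 1% FBS, 500 pg/mL TGF-beta final, 18 h; per-cell GFP summed per well; curves fitted and categorized by class.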
The depositor's hits bear a star; ? = inconclusive; . = no result shown. Compounds with a hit are over-represented: about 6.5% of the library has one in this group of screens. Unless noted, the call rests on the fitted dose curve; in most records, active means well fitted curve in the direction sought with a large enough effect; inconclusive means small, poorly fitted or top-dose-only effect, or another doubt; inactive means no such curve, though single readings can be large; an effect the other way counts as inactive or inconclusive.

SMILES	Giardia kill	HT1080 IDH1KD tx	HT1080NT lethal	HepG2 tox	IL-1B inflam inh	TGFb inhibitor
NS(=O)(=O)c1cccc(NC(=S)NC(=O)C23CC4CC(CC(C4)C2)C3)c1	13	11%	9%	-40%	-86*	?
CN(C)c1nc(N)nc(-c2cccnc2)n1	6	10%	19%	33%	-5	2%
COC/C=C/C1=CC(=O)C[C@H](c2ccc3c(c2)OCO3)C1	-24	-4%	-16%	-30%	-96*	-16%
CCC(=O)c1ccc(Oc2ccc(C(=O)c3ccc(C)cc3)cc2[N+](=O)[O-])cc1	-10	-12%	-5%	-31%	-80*	?
Cc1cc(C(=O)CCl)c(C)n1-c1c(C)n(C)n(-c2ccccc2)c1=O	1	?	23µM*	-48%	-99*	?
Cc1nc2c(C(=O)O)cnn2c(C)c1Cc1ccccc1	.	.	.	8%	.	16%
COC(=O)c1n[nH]nc1-c1ccccc1	9	7%	1%	0%	0	4%
COc1ccc(N2C(=O)CC(NCC#N)C2=O)cc1 (stereo not given)	-3	7%	6%	3%	6	12%
Clc1ccccc1Cc1noc(CN2CCN3CCCC3C2)n1 (stereo not given)	4	-3%	10%	-2%	22	-1%
CCCC(=O)NC(c1ccco1)c1cc(Cl)c2cccnc2c1O (stereo not given)	-3	10µM*	?	-17%	72	-3%
O=C(OCN1C(=O)c2ccccc2C1=O)c1cc(S(=O)(=O)N2CCOCC2)ccc1F	-5	-17%	7%	-7%	-57*	-13%
O=[N+]([O-])c1ccc(CN2CC(N3CCN(CCO)CC3)CS2(=O)=O)cc1 (stereo not given)	.	5%	2%	-13%	20	0%
Clc1cccc(CNCCNCc2cccc(Cl)c2)c1	-13	-18%	-26%	-22%	-53*	-24%
Cc1ccc(NC(=O)C2CCN(S(=O)(=O)c3cccc4nsnc34)CC2)cc1	.	.	.	-6%	.	?
COc1ccc(-c2nc(C)c(CCNS(=O)(=O)c3cc(C)c(C)cc3C)s2)cc1	.	.	.	-25%	.	11µM*
CCOc1ccccc1NC(=O)Cn1nnc(C(=O)NCc2ccco2)c1N	9	0.041µM*	?	-11%	22	?
Cc1cccc2cc(/C=N/NC(=O)c3ccccc3O)c(Cl)nc12	7	-21%	0%	-32%	11	10µM*
COC(=O)C1=C(C(=O)OC)[C@@H]2Nc3ccccc3[C@@]23C[C@@H](C(=O)OC)N(C(=O)c2cccs2)C3=N1	-16	8%	-1%	-4%	20	-1%
CS(=O)(=O)c1ccc(C(=O)Nc2cc(S(C)(=O)=O)ccc2Cl)cc1	0	?	29%	-1%	-16	-2%
O=C(Nc1ccc(S(=O)(=O)C(F)F)cc1)c1ccc2c(=O)n3c(nc2c1)CCC3	10	-9%	0%	-32%	22	0%
O=C(Nc1ccc(F)cc1)C(CCc1ccccc1)N1CCN(c2ccncc2)CC1 (stereo not given)	.	?	21µM*	.	-27	.
CCOc1ccc(S(=O)(=O)N2CCCCC2)cc1NC(=O)Cc1ccc(OC)cc1	.	-5%	-6%	-5%	-1	-5%
Cc1nc(SCC(=O)N2CCOCC2)c2c(=O)n(C)c(=O)n(C)c2n1	6	11%	14%	-13%	-1	-22%
CCCCOc1ccc(C(=O)N/C(=C/C=C/c2ccccc2)C(=O)NCCCO)cc1	-8	-1%	-17%	0%	?	?
N#CC1=C(N)NC(SCc2ccc(Cl)cc2)=C(C#N)C12CCCCC2	-20	21µM*	?	-16%	-5	?
SMILES	Giardia kill	HT1080 IDH1KD tx	HT1080NT lethal	HepG2 tox	IL-1B inflam inh	TGFb inhibitor
COc1ccccc1OCCCOc1ccc(/C=C2\SC(=O)NC2=O)cc1OC	-11	?	-28%	-18%	-6	14%
CCCc1nc2ccccc2c(=O)n1/N=C/c1ccccc1O	-15	?	?	-36%	36	2.8µM*
CCN1/C(=C/C=C/C=C/c2sc3ccccc3[n+]2CC)Sc2ccccc21	.	.	.	-23%	.	7.1µM*
O=C(c1noc2c1CCCC2)N1CCc2c([nH]c3ccccc23)C1c1ccccn1 (stereo not given)	-14	-15%	-20%	0%	-27	-3%
COCCCNc1nc2c(-c3cccc(C)c3)nnn2c2ccccc12	-22	-8%	13%	-23%	2	-6%
Cc1ccc(CC(=O)NCc2ccc(Cl)cc2)cc1	?	9.2µM*	21µM*	-20%	33	-17%
CC(C)n1c2ccccc2c2cc([N+](=O)[O-])ccc21	-15	-24%	0%	-3%	-6	5%
O=C(Cc1ccc(Cl)cc1)NCCc1c[nH]c2ccccc12	7	-4%	-2%	-18%	1	-1%
O=S(=O)(c1ccc(-c2csc(=Nc3ccccc3)n2CCCN2CCOCC2)cc1)N1CCOCC1	23	-3%	-22%	-25%	-61*	-2%
COc1ccc(Nc2n[nH]c(N)c2C(N)=O)cc1	0	-2%	-2%	-10%	4	21%
Cn1nc(C(F)(F)F)c2cc(NC(=O)OCc3ccc(F)cc3)sc21	-27	?	-24%	-41%	-87*	?
COc1cccc(CNc2ccc(S(N)(=O)=O)cc2)c1OCc1ccccc1F	-4	-22%	-8%	-13%	0	-26%
CCOc1ccc(C(=O)Nc2ccc(Cc3ccncc3)cc2)cc1Br	-20	?	-17%	-25%	-89*	-30%
CCCc1nc(SCC(=O)Nc2nc3c(s2)CCCC3)c2ccccc2n1	8	3%	0%	-52%	-24	?
CCCCN(CCCC)C(=S)N/N=C/c1c(C)[nH]n(-c2ccccc2)c1=O	-1	6.5µM*	?	-21%	92	?
Cc1cc(C(=O)Nc2c(C)n(C)n(-c3ccccc3)c2=O)on1	-7	-5%	-1%	-1%	1	0%
C[C@H](C[C@H](O)[C@H]1OC1(C)C)C1=C2C[C@H](O)C3[C@@]4(C)CCC(=O)C(C)(C)C4CC[C@]3(C)[C@@]2(C)CC1 (stereo not given in full)	-2	?	?	16µM*	-7	?
O=C(NC1CCCCC1)C(c1cccnc1)N(C(=O)CCl)c1ccc(F)cc1 (stereo not given)	10	10µM*	13µM*	-76%	-103*	?
O=C(NNc1ccccc1)C(=O)NNc1ccccc1	-13	1.2µM*	-18%	-1%	-15	-8%

High-throughput results as filed in PubChem.
